Compound activity from PubChem BioAssay.
IkB sig inh: suppresses IkB signaling in ABC-DLBCL reporter cells; ABC-DLBCL IkBa-CBG/CBR dual luciferase ratio, 4 h; response scale: scaled: untreated 0%, proteasome inhibitor 100%; Potency, µM (titrated, usually from 57.1 µM), without a hit: at the top dose IkBa stabilization activation; actives 0.04% (n = 110,000); active = well fitted curve in the direction sought with a large enough effect in the signal ratio, not every such curve was filed as active; inconclusive = small, poorly fitted or top-dose-only effect, or a change in a side signal; the % refers to the signal ratio;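 note: the direction sought is a rising ratio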
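In this assay, an IκBα–CBG68 fusion accumulates when IKK-driven degradation is blocked; native CBR normalizes for cell number. OCI-Ly3 cells were treated 4 h with compound and doxycycline, then green and red light read after Chroma-Glo addition.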
CRE Fsk mod: CRE-bla signaling modulation under forskolin stimulation; CHO CRE-bla reporter (cAMP response element driving beta-lactamase), forskolin EC10, beta-lactamase ratio; Potency, µM (top dose mostly 38.2 µM), for inactives: at the highest dose activity change, negative = inhibition, hits mostly activators; AID 662; actives 2.5% (n = 71,000); active = well fitted activation curve with a large enough effect in the signal ratio, with a control signal flat, not every such curve was filed as active; inconclusive = small, poorly fitted or top-dose-only effect, or effect the other way, or a change in a side signal; the % refers to the signal ratio; note: % of control where 0% means no effect
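CRE-bla CHO reporter cells treated with compound titration plus EC10 NKH 477 (water-soluble forskolin), incubated 3 h at 37 °C; CCF4 loading 2 h at room temperature, 460/530 nm emission ratio read, AC50 values derived for positive or negative modulators.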
ALOX15 inhib: inhibitors of human 15-lipoxygenase (ALOX15); Potency, µM (doses to about 57.1 µM), inactives show at the highest dose activity change, negative = inhibition, hits mostly inhibitors; AID 887; purified 15hLO-1, xylenol orange hydroperoxide absorbance; P16050; actives 1.4% (n = 74,000); note: % is set by controls: 0 for no effect and ±100 for the full control effect; nearly all actives have a fitted effect of over 55% in size
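40 nM 15hLO-1 + cpd, 15 min RT; start w/ 50 uM AA (final), 6 min RT; stop/detect w/ 200 uM XO + 300 uM Fe(II) in 50 mM H2SO4, 30 min; A573/A405. Buffer 25 mM Hepes pH 7.5, 0.01% Triton X-100. No-enzyme wells as negative control.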
Tau filament bind: tau filament binding; actives 2% (n = 71,000); Potency, µM (top dose mostly 57.1 µM), inactives show top-dose activity change, negative = inhibition; AID 596; recombinant tau filaments, thioflavin S fluorescence, 15 h; filaments grown with octadecylsulfate alongside compound;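 note: % is set by controls: 0 for no effect and ±100 for the full control effect; actives lower thioflavin S fluorescence by blocking filaments or displacing dye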
Target sequence (P10636 whole entry, looked up): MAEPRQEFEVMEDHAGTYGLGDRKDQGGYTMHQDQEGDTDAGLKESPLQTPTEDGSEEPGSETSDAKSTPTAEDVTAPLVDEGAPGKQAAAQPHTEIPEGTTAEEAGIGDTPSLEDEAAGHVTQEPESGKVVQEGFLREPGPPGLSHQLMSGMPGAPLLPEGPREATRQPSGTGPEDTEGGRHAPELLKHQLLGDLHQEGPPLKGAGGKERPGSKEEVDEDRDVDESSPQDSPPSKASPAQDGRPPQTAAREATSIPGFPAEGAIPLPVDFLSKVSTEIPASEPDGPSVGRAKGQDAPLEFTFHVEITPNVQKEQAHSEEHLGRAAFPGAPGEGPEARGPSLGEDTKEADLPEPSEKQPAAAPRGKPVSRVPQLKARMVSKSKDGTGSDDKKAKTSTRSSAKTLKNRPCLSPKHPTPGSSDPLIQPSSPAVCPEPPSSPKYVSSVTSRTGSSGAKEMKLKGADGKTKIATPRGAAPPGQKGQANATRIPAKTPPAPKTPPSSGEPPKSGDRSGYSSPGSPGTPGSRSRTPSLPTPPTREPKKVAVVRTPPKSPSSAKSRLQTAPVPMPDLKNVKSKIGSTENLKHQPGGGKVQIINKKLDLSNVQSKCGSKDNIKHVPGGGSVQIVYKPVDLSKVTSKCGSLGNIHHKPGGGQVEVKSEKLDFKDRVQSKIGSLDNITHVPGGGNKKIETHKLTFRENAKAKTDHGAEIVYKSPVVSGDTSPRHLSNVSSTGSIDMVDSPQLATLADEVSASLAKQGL
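Tau 2 uM in ThS buffer dispensed; compound added; 60 uM ODS added (finals 1 uM tau, 30 uM ODS); 15 h 37 C; fluor ex450/em510.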
Hsp90 Hop PPI: changes Hsp90-Hop TPR2A binding signal, up or down. actives 0.44% (n = 71,000). AID 595. Potency, µM (titrated, usually from 57 µM), for inactives: at the highest dose activity change, negative = inhibition. AlphaScreen TPR2A-His6 binding biotin-Hsp90 C-terminal peptide; active = well fitted curve in either direction with a large enough effect; inconclusive = small, poorly fitted or top-dose-only effect, or another doubt; note: % is set by controls: 0 for no effect and ±100 for the full control effect
Active calls of the source: *; ? = inconclusive; . = no result shown; [ ] = dose if it differs, or a comment. Shown are actives, neighbours in structure and some others; about 3.6% of the full set was active somewhere. Unless noted, calls come from the whole dose curve; as a rule, active = well fitted curve in the direction sought with a large enough effect; inconclusive = small, poorly fitted or top-dose-only effect, or another doubt; inactive = no such curve, though single readings can be large; an effect the other way counts as inactive or inconclusive. Potency is the fitted concentration of half-maximal effect.

SMILES	IkB sig inh	CRE Fsk mod	ALOX15 inhib	Tau filament bind	Hsp90 Hop PPI
CCC(C)NC(=O)CCc1c(C)nc2c(c(C)nn2-c2ccc(C)cc2)c1C (stereo unspecified)	-0.5%	.	.	.	.
Cc1cc(C)cc(NC(=O)C2CCN(S(=O)(=O)c3c(C)noc3/C=C/c3ccco3)CC2)c1	2.7%	.	.	.	.
CCCN(CCC)c1nc(NC2CCN(C(=O)OCC)CC2)nc(OC)n1	?	?	31.6µM*	-20.5%	-7.8%
Cc1cccn2c(=O)c3cc(C(=O)NCC4CCCO4)n(C)c3nc12 (stereo unspecified)	-1.6%	?	7.9%	15.5%	6.6%
CCCn1c(C)nc2c(NCCN(C(C)C)C(C)C)nc(C)nc21	.	3.2%	-10.6%	-0.1%	-3.7%
COc1ccc2nc(Nc3ccc4c(c3)OCO4)sc2c1	3.0%	?	-15.9%	12.6µM*	?
COc1cc(OC)c2c(=O)c(-c3ccc4c(c3)OCO4)coc2c1	.	.	0.9%	.	.
CCOc1ccc(NCC(=O)Nc2ccc(C)cc2C)cc1	4.4%	-11.1%	-12.8%	31.6µM*	-13.5%
CCOC(=O)c1c(N)n(-c2ccc(C)c(C)c2)c2nc3ccccc3nc12	-1.2%	.	.	.	.
Cc1nn(C)c(C)c1CCNC(=O)Nc1ccccc1C(F)(F)F	-1.2%	.	.	.	.
CC1=C(/C=C/C(C)=C/C=C/C(C)=C/C(=O)O)C(C)(C)CCC1	.	.	-7.5%[25.6 µM]	.	.
O=C(Nc1nnc(-c2ccccc2)s1)c1ccc(Cl)c(S(=O)(=O)N2CCOCC2)c1	1.5%	4.6%[7.6 µM]	0.2%[11.4 µM]	1.9%[11.4 µM]	-7.1%[11 µM]
CC(=O)N1CCc2c(sc(NC(=O)CSc3ccc(C)cc3)c2-c2nc3ccccc3s2)C1	4.9%	.	.	.	.
O=C(NCc1ccc(F)cc1)C(=O)NCC(c1cccs1)S(=O)(=O)c1cccs1 (stereo unspecified)	-1.4%	.	.	.	.
CC1(C)CC(Nc2ccc(Nc3ccccc3)cc2)CC(C)(C)N1	2.4%[11.4 µM]	4.0%[7.6 µM]	?	1.58µM*	-9.5%[11 µM]
COc1cccc(O)c1O	.	.	0.794µM*	.	.
COC(=O)NC(c1ccco1)C(C(C)=O)C(=O)OC (stereo unspecified)	.	.	13.6%[11.4 µM]	.	.
O=C(c1cc2nc(-c3ccco3)cc(C(F)(F)F)n2n1)N1CCCCCC1	-2.0%	?	?	12.6µM*	5.1%
CCn1c(=O)c(C(=O)NCCCO)c(O)c2ccccc21	0.8%	10µM*	1.9%	9.7%	0.7%
CN(C(=O)c1cc2nc(-c3ccco3)cc(C(F)(F)F)n2n1)C1CCCCC1	.	.	10µM*	.	.
CC1(C)Cc2c(c(N3CCOCC3)nc3sc(C(=O)N4CCCCC4)c(N)c23)CO1	-3.3%	?	?	-17.0%	?
CC(=O)N1CCC2(CC1)CCN(c1ccccn1)CC2	1.0%[11.4 µM]	-4.6%	6.1%	-0.1%	-3.9%
CCOC(=O)N1CCN(c2c(NCCCN(CC)Cc3ccccc3)c(=O)c2=O)CC1	0.0%	12.9%	2.4%	3.8%	-1.4%
O=S(=O)(O)c1ccc2cc(N=Nc3cc(S(=O)(=O)O)c4cccnc4c3O)ccc2c1	-1.3%[11.4 µM]	?	38.7%[11.4 µM]	7.3%[11.4 µM]	?
CC(C)CCNC(=O)c1ccc(Cn2c(=O)c3cccn3c3cccnc32)cc1	-0.2%	.	.	.	.
SMILES	IkB sig inh	CRE Fsk mod	ALOX15 inhib	Tau filament bind	Hsp90 Hop PPI
C[N+](C)(C)/N=C\c1ccc(O)c(O)c1	3.1%[11.4 µM]	0.7%[7.6 µM]	-5.4%[11.4 µM]	6.6%[11.4 µM]	-6.2%[11 µM]
COc1ccc(C(=O)Nc2cccc(C)c2)cc1S(=O)(=O)N1CCOCC1	0.4%	5.5%	-2.3%	-3.2%	2.3%
COc1ccc(C(=O)CSc2nc3nc(C)cc(C)n3n2)cc1OC	-2.5%	3.98µM*	5.2%	11.6%	-2.6%
CCn1c(=O)c(C(=O)NCc2ccccn2)c(O)c2ccccc21	?	7.94µM*	-4.0%	9.2%	-2.5%
O=C(C1CCC(Cn2c(=O)c3sccc3n(Cc3ccc(F)cc3)c2=O)CC1)N1CCOCC1 (stereo unspecified)	-0.1%	.	.	.	.
NS(=O)(=O)c1ccc(N=Nc2ccc(O)c(C(=O)O)c2)cc1	0.6%[11.4 µM]	-7.3%[7.6 µM]	-21.6%[11.4 µM]	-0.3%[11.4 µM]	-8.2%[11 µM]
O=c1cc(N2CCN(c3ccc(F)cc3)CC2)[nH]c(=O)n1-c1cccc(Br)c1	-3.4%	.	.	.	.
O=C(COC(=O)c1ccccc1Oc1ccccc1)NCc1ccco1	2.8%	-3.1%	12.6µM*	2.8%	-6.3%
CCOc1ccc(-n2c(SCC(=O)c3ccccc3)nc3c([nH]c4ccccc43)c2=O)cc1	-0.5%	.	.	.	.
COc1cc(-c2c(C#N)c(N)nc3c2c(C)nn3-c2ccc(C)c(C)c2)cc(OC)c1OC	-0.3%	2.51µM*	-17.6%	111.8%	27.2%
C=CCNc1oc(-c2cccc3ccccc23)nc1C#N	-1.9%	12.6µM*	0.501µM*	6.4%	-1.6%
COc1cccc(-c2nn(C)c3sc(C(=O)Nc4ccc5c(c4)OCCO5)cc23)c1	?	1.26µM*	-10.2%	58.7%	-9.4%
O=C(CC1N=C2c3ccccc3N=C(SCc3cccc(Cl)c3)N2C1=O)NCCc1ccccc1 (stereo unspecified)	-2.4%	.	.	.	.
O=C(CCc1ccccc1)Nc1ccc(N2CCOCC2)cc1	-0.2%	-0.7%	-6.6%	15.8µM*	-3.6%
COc1ccc(N2CC(NC(=O)c3cc4ccccc4o3)CC2=O)cc1OC (stereo unspecified)	0.0%	.	.	.	.
Cc1ccc(NC(=O)Nc2cccs2)cc1	.	.	25.1µM*	.	.
COc1cc(OC)c(-c2nn3c(-c4ccco4)nnc3s2)cc1OC	-1.4%	3.16µM*	-17.9%	61.1%	-15.1%
CN1C(=O)Cc2cc(S(=O)(=O)NCc3ccc(Cl)cc3)ccc21	3.1%	.	.	.	.
Cc1ccc(C(=O)OCc2cc3ccccc3[nH]c2=O)cc1	-1.9%	?	-6.0%	4.7%	-2.9%
CCCOc1ccccc1-c1nc2c([nH]1)c(=O)[nH]c(=O)n2C	-3.8%	12.6µM*	2.2%	176.5%	22.8%
c1ccc(-c2ccccc2-c2nc(-c3cccnc3)no2)cc1	?	10µM*	0.0%	-2.7%	9.9%
C=CCn1cnc2c(c1=O)c1nc3ccccc3nc1n2/N=C/c1ccccn1	-2.9%	2.51µM*	-2.8%	?	-8.5%
COc1cc2c(=O)n(CCC(=O)NCC3CCCO3)c(=O)n(CC(=O)Nc3c(C)cccc3C)c2cc1OC (stereo unspecified)	1.2%	.	.	.	.
COc1ccc(CNc2nc(-c3ccc(C(=O)N(C)C)cc3)nc3ccccc23)c(OC)c1	-1.5%[11.4 µM]	1µM*	?	-4.1%	-9.6%
N=C1[C@@H](O)[C@]2(I)c3ccccc3N3C(=N)[C@H](O)[C@@H]4c5ccccc5N1[C@@H]4[C@@H]32	?	-18.9%[7.6 µM]	?	1µM*	-29.1%[11 µM]
CCCCCCC1C(C#N)=C(N)OC2=C1C(=O)CC(C)(C)C2 (stereo unspecified)	2.4%	10µM*	-24.8%	-2.0%	1.7%
